# The sample as a whole holds a higher share of the strongest signals than the screen did.
# B1: rEtpA (Escherichia coli) (protein)
# chain: MNRIYKLKFDKRRNELVVVSEITTGVGNAKATGSVEGEKSPRRGVRAMALSLLSGMMIMAHPAMSANLPTGGQIVAGSGSIQTPSGNQMNIHQNSQNMVANWNSFDIGKGNTVQFDQPSSSAVALNRVVGGGESQIMGNLKANGQVFLVNPNGVLFGEGASVSTSGFVASTRDIKNDDFMNRRYTFSGGQKAGAAIVNQGELTTNAGGYIVLAADRVSNSGTIRTPGGKTVLAASERITLQLDNGGLMSVQVTGDVVNALVENRGLVSARDGQVYLTALGRGMLMNTVLNVSGVVEASGMHRQDGNIVLDGGDSGVVHLSGTLQADNASGQGGKVVVQGKNILLDKGSNITATGGQGGGEVYVGGGWQGKDSNIRNADKVVMQGGARIDVSATQQGNGGTAVLWSDSYTNFHGQISAKGGETGGNGGRVETSSHGNLQAFGTVSASAKKGKAGNWLLDSADITIVNGSNVSKTETTQSPPHTQFAPTAAGSAVSNTSINNRLNNGTSVTILTHRTRTGTAQGGNITVNAAINKSNGSDVNLTLQAGGNITVNNSITSTEGKLNVNLSGARTSNGSITISNNANITTNGGDITVGTTNTSNRVNISINNTTLNASNGNIQLTGTGTDSGILFAGNNRLTASNIALTGNSTSGNAINLTGTATLNATNNITLTGSSTSGNAINLKGNNTLTASNITLTGESTSGNAINLTDTTGTTTLNATNNITMQGTRVQIKHSNITAGNFALNATVAGSEISNTTLTATNNINLAAKTNSASSGVYLKDARITSTNGSITANGTATANGKATHLDGNVTLNASNGRIKLTGNGHGSASGILFAGNNRLTASNIALTGNSTSGNAINLTGTATLNATNDITLTGSSTSGNAINLTGTATLNATNNITLTGSSTSGNAINLKGNNTLTASNITLTGESTSGNAINLTDTTGTTTLNATNNITMQGTRVQIKHSNITAGNFALNATVAGSEISNTTLTATNNINLAAKTNSASSGVYLKDARITSTNGSITANGTATANGKATHLDGNVTLNASNGRIKLTGNGHGSASGILFAGNNRLTASNIALTGNSTSGNAINLTGTATLNATNDITLTGSSTSGNAINLTGTATLNATNNITLTGSSTSGNAINLKGNNTLTASNITLTGESTSGNAINLTDTTGTTTLNATNNITMQGTRVQIKHSNITAGNFALNATVAGSEISNTTLTATNNINLAAKTNSASSGVYLKDARITSTNGSITANGTATANGKATHLDGNVTLNASNGRIKLTGNGHGSASGILFAGNNRLTASNIALTGNSTSGNAINLTGTATLNATNDITLTGSSTSGNAINLTGTATLNATNNITLTGSSTSGNAINLKGNNTLTASNITLTGESTSGNAINLTDTTGTTTLNATNNITMQGTRVQIKHSNITAGNFALNATVAGSEISNTTLTATNNINLAAKTNSASSGVYLKDARITSTNGSITTNGTATANGKATHLDGNVTLNASNGRIKLTGNGHGSASGILFAGNNRLTASNIALTGNSTSGNAINLTGTATLNATNDITLTGSSTSGNAINLTGTATLNATNNITLTGSSTSGNAINLKGNNTLTASNITLTGESTSGNAINLTDTTGTTTLNATNNITMQGTRVQIKHSNITAGNFALNATVAGSEISNTTLTATNNINLAAKTNSASSGVYLKDARITSTNGSITANGTAPANDNATYLDGNVTLNASNGSIKLTGNGNGSTSGILFAGNNTLTASNITLTGNSEVYWQKLGPEQKLISEEDLNSAVDHHHHHH
# Key:
# Test in all cases: glycan array binding signal (z-score within array); higher = stronger binding
# Conditions in all cases: glycan notation: IUPAC condensed, linker removed
# Gal3S6S(b1-4)GlcNAc = molecular target: Gal3S6S(b1-4)GlcNAc
# How it was run: (§1)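 Glycan array binding is given as a within-array Z-score, which can be read as non-binding when negative. The arrays, 3228 of them, came from the Consortium for Functional Glycomics database and were retained only where the protein sequence was available. Z-scores were averaged across arrays of the same protein sequence at different concentrations or buffers and across linkers.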
# Gal6S(b1-4)GlcNAc6S = molecular target: Gal6S(b1-4)GlcNAc6S
# How it was run: as §1
# [1] = molecular target: Glc(a1-4)Glc(a1-4)Glc(a1-4)Glc
# How it was run: as §1
# GlcA(b1-3)GlcNAc = molecular target: GlcA(b1-3)GlcNAc
# How it was run: as §1
# [2] = molecular target: GlcA3S(b1-3)Gal(b1-4)GlcNAc(b1-2)Man
# How it was run: as §1
# [3] = molecular target: GlcNAc(a1-4)Gal(b1-3)GlcNAc
# How it was run: as §1
# [4] = molecular target: GlcNAc(a1-4)Gal(b1-4)GalNAc
# How it was run: as §1
# [5] = molecular target: GlcNAc(a1-4)Gal(b1-4)GlcNAc
# How it was run: as §1
# [6] = molecular target: GlcNAc(a1-4)Gal(b1-4)GlcNAc(b1-3)Gal(b1-4)Glc
# How it was run: as §1
# [7] = molecular target: GlcNAc(a1-4)Gal(b1-4)GlcNAc(b1-3)Gal(b1-4)GlcNAc
# How it was run: as §1
# [8] = molecular target: GlcNAc(a1-4)Gal(b1-4)GlcNAc(b1-3)Gal(b1-4)GlcNAc(b1-3)Gal(b1-4)GlcNAc
# How it was run: as §1
# [9] = molecular target: GlcNAc(a1-4)Gal(b1-4)GlcNAc(b1-3)Gal(b1-4)[Fuc(a1-3)]GlcNAc(b1-3)Gal(b1-4)[Fuc(a1-3)]GlcNAc
# How it was run: as §1
# [10] = molecular target: GlcNAc(b1-3)[GlcNAc(b1-6)]Gal(b1-4)GlcNAc
# How it was run: as §1
# [11] = molecular target: GlcNAc(b1-6)Gal(b1-4)GlcNAc
# How it was run: as §1
# Kdn(a2-3)Gal(b1-3)GlcNAc = molecular target: Kdn(a2-3)Gal(b1-3)GlcNAc
# How it was run: as §1
# [12] = molecular target: Man(a1-2)Man(a1-3)[Man(a1-2)Man(a1-6)]Man(a1-6)[Man(a1-2)Man(a1-2)Man(a1-3)]Man(b1-4)GlcNAc(b1-4)GlcNAc
# How it was run: as §1
# [13] = molecular target: Neu5Ac(a2-3)Gal(b1-3)GlcNAc(b1-2)[Neu5Ac(a2-3)Gal(b1-3)GlcNAc(b1-4)]Man(a1-6)[Neu5Ac(a2-3)Gal(b1-3)GlcNAc(b1-2)Man(a1-3)]Man(b1-4)GlcNAc(b1-4)GlcNAc
# How it was run: as §1
# [14] = molecular target: Neu5Ac(a2-3)Gal(b1-3)[Fuc(a1-4)]GlcNAc(b1-3)Gal(b1-4)[Fuc(a1-3)]GlcNAc
# How it was run: as §1
# [15] = molecular target: Neu5Ac(a2-3)Gal(b1-4)GlcNAc(b1-2)Man(a1-3)[Neu5Ac(a2-6)Gal(b1-4)GlcNAc(b1-2)Man(a1-6)]Man(b1-4)GlcNAc(b1-4)GlcNAc
# How it was run: as §1
# [16] = molecular target: Neu5Ac(a2-3)Gal(b1-4)GlcNAc(b1-3)Gal(b1-4)GlcNAc(b1-3)GalNAc
# How it was run: as §1
# [17] = molecular target: Neu5Ac(a2-3)Gal6S(b1-4)GlcNAc
# How it was run: as §1
# Neu5Ac(a2-6)Gal = molecular target: Neu5Ac(a2-6)Gal
# How it was run: as §1
# [18] = molecular target: Neu5Ac(a2-8)Neu5Ac(a2-3)[GalNAc(b1-4)]Gal(b1-4)Glc
# How it was run: as §1
# [19] = molecular target: Neu5Gc(a2-3)Gal(b1-4)GlcNAc
# How it was run: as §1
# [20] = molecular target: Neu5Gc(a2-6)Gal(b1-4)GlcNAc
# How it was run: as §1
# [21] = molecular target: Neu5Gc(a2-8)Neu5Ac(a2-3)Gal(b1-4)GlcNAc
# How it was run: as §1
# [22] = molecular target: Neu5Gc(a2-8)Neu5Gc(a2-3)Gal(b1-4)GlcNAc(b1-3)Gal(b1-4)GlcNAc
# How it was run: as §1
binder,measurement,setting,value
B1,glycan array binding signal (z-score),Gal3S6S(b1-4)GlcNAc,-0.028
same,glycan array binding signal (z-score),Gal6S(b1-4)GlcNAc6S,0.353
same,glycan array binding signal (z-score),[1],1.05
same,glycan array binding signal (z-score),GlcA(b1-3)GlcNAc,-0.337
same,glycan array binding signal (z-score),[2],-0.154
same,glycan array binding signal (z-score),[3],2.45
same,glycan array binding signal (z-score),[4],10.8
same,glycan array binding signal (z-score),[5],5.29
same,glycan array binding signal (z-score),[6],4.48
same,glycan array binding signal (z-score),[7],7.75
same,glycan array binding signal (z-score),[8],10.9
same,glycan array binding signal (z-score),[9],6.35
same,glycan array binding signal (z-score),[10],-0.354
same,glycan array binding signal (z-score),[11],-0.395
same,glycan array binding signal (z-score),Kdn(a2-3)Gal(b1-3)GlcNAc,0.581
same,glycan array binding signal (z-score),[12],-0.275
same,glycan array binding signal (z-score),[13],-0.163
same,glycan array binding signal (z-score),[14],-0.21
same,glycan array binding signal (z-score),[15],-0.305
same,glycan array binding signal (z-score),[16],-0.38
same,glycan array binding signal (z-score),[17],0.188
same,glycan array binding signal (z-score),Neu5Ac(a2-6)Gal,8.28
same,glycan array binding signal (z-score),[18],0.026
same,glycan array binding signal (z-score),[19],-0.194
same,glycan array binding signal (z-score),[20],0.192
same,glycan array binding signal (z-score),[21],-0.108
same,glycan array binding signal (z-score),[22],-0.353

# — the supplement of paper PMC8728848
